Compound activity as filed in PubChem.
Most compounds without a hit are left out; they make up all but 0.82% or so of the library.
IP6K1 inh – blocks human inositol hexakisphosphate kinase 1 | actives 0.81% (n = 140,000) | activity change, % (series mostly up to about 58 µM) | AID 1645851 | IP6K1 kinase, ADP-Glo luminescence, 2 h; active compounds read low | Q92551; in the data active means activity change below about -25%
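ADP-Glo luminescence measures ADP made by human IP6K1 during a 2 h RT reaction with ATP/IP6 (mix at 1.3 mM/130 uM); top library doses 57.5 and 19.1 uM final.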
GPT2 inhibitor – blocks human glutamate pyruvate transaminase 2. Recombinant GPT2, coupled pyruvate oxidase/HRP Amplex Red fluorescence. Potency, µM (titrated, usually from 57.7 µM), without a hit: at the top dose activity change, negative = inhibition, hits mostly inhibitors. actives 0.25% (n = 100,000). AID 1671188; further: potency means the concentration at half of the fitted maximal effect; nearly all actives have a fitted effect of over 60% in size
Target sequence (Q8TD30 whole entry, looked up): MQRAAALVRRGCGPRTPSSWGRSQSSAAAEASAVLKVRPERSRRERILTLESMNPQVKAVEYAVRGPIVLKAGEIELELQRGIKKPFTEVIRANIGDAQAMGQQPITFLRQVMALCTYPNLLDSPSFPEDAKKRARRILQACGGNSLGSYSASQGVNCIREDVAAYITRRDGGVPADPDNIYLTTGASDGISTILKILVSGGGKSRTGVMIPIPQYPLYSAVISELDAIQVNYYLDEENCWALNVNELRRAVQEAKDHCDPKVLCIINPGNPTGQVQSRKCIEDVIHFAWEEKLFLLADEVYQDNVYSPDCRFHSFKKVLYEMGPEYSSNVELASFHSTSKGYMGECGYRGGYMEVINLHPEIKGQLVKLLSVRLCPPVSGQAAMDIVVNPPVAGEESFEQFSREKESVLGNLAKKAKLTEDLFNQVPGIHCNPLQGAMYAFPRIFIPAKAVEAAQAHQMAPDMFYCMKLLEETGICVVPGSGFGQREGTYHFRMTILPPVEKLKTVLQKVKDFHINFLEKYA
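Inhibition is scored from Amplex Red fluorescence generated when pyruvate oxidase and HRP act on pyruvate released by GPT2. Reactions contain 10ng/uL enzyme, 250uM a-KG and 2mM L-alanine and run 30 min at room temperature.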
IP6K1 inh cnf – human IP6K1 inhibition, confirmatory; shares compounds with IP6K1 inh; recombinant IP6K1 kinase, ADP-Glo luminescence, 2 h; Potency, µM (highest dose often 49 µM), for inactives: at the highest dose activity change, negative = inhibition, actives largely listed as inhibitors; actives 13% (n = 1,200); AID 1645852; further: potency means the concentration at half of the fitted maximal effect; nearly all actives have a fitted effect of over 65% in size
Active calls of the source: *; i = inactive; ? = inconclusive; nt = not tested or not shown; [ ] = another dose, or the depositor's remark. Unless noted, the call rests on the fitted dose curve; in most records, active means well fitted curve in the direction sought with a large enough effect; inconclusive means small, poorly fitted or top-dose-only effect, or another doubt; inactive means no such curve, though single readings can be large; an effect the other way counts as inactive or inconclusive. On the % scale 0 is the no-effect control and ±100 the full control effect.

SMILES	IP6K1 inh	GPT2 inhibitor	IP6K1 inh cnf
O=C(NCc1ccccn1)c1ccc2nnc(Cc3ccco3)n2c1	2	4%	nt
Cc1ccc(CS(=O)(=O)c2ncc(Cl)c(C(=O)Nc3nc4ccc(C)cc4s3)n2)cc1	-13	nt	nt
Cc1ccccc1C(=O)OCc1cc(=O)n2nc(C3CCCCC3)sc2n1	10	nt	nt
NC(=O)c1nc(Nc2ccccc2)sc1NC(=O)c1c(F)cccc1F	-12	nt	nt
Cc1nc(-c2c3n(c(=O)n(CC(=O)Nc4ccc(Cl)cc4)c2=O)CCCCC3)no1	16	i	nt
COCCCNc1ncnc2c1cnn2-c1ccc(F)cc1	2	nt	nt
O=C(CCC[C@@H]1[C@H]2CCCN3CCC[C@@H](CN1C(=O)c1ccccc1)[C@@H]23)NCc1ccc(F)cc1	-6	-10%	nt
O=c1c2c(nc3cc[nH]n13)CN(S(=O)(=O)c1ccc(F)c(Cl)c1)CC2	30	i	nt
NC(=O)Cc1c[nH]c2ncc(-c3ccccc3C(F)(F)F)cc12	-34*	-17%[88.5 µM]	?
CC1=CC23[C@H](C=C(C(=O)O)[C@@H]2COC(=O)[C@]3(O)CO)[C@@H]1C (some centres not stated)	24	i	nt
Cc1cccc(CN2CCN3C(=O)N(Cc4ccc(F)cc4)C[C@H]3C2)n1	-6	i	nt
Cc1ccccc1CNC(=O)c1cc2cccc3c2n1CC(C)S3 (configuration not stated)	26	nt	nt
COCCN1C(=O)c2ccccc2C(C(=O)Nc2ccc3c(c2)OCO3)C12CCCC2 (configuration not stated)	16	2%	nt
CCOc1ccccc1NC(=O)Cn1nc2c3cc(F)ccc3n(Cc3cccc(C)c3)cc-2c1=O	-34*	nt	9%
CN(C)C/C=C/C(=O)Nc1cccc(C(=O)Nc2cccc(Nc3ncc(Cl)c(-c4c[nH]c5ccccc45)n3)c2)c1	1	2%	nt
CC(C)NC(=O)NCc1nnc2n1C(C(=O)N1CCN(c3ncccn3)CC1)CC2 (configuration not stated)	3	-1%	nt
CC(=O)NC1CCN(Cc2cccc(-c3ccc(F)cc3F)c2)CC1	10	nt	nt
COc1ccc(NC(=O)CC2C(=O)N(c3ccccc3)C(=O)N2CCc2sccc2C)cc1 (configuration not stated)	-33*	nt	-12%
O=C(NC[C@H]1O[C@@H](CO)[C@@H](O)[C@H]1N1CCN(c2ccccc2)CC1)c1cccs1	2	-6%[88.5 µM]	nt
COc1ccc2[nH]cc(CCNC(=O)C3Cn4cccc4C(=O)N3Cc3ccccc3)c2c1 (configuration not stated)	-3	i	nt
NCCC(=O)N1CCC(n2nccc2NC(=O)Nc2cccc(F)c2)CC1	-30*	i[11.5 µM]	16%
COc1cc(-c2cc(OC)c3c(C)oc(C)c3c(=O)c2)ccc1OC(=O)c1ccc(C)cc1	-21	nt	nt
O=C(NCC1CC1)c1nc2sccn2c1-c1ccccc1	-3	2%[88.5 µM]	nt
Cc1nnsc1C(=O)Oc1ccc(C#N)cc1	-20	nt	nt
Cc1ccc(CNC(=O)Nc2cc(C(=O)NCc3cccc(F)c3)ccc2N2CCCC2)cc1	12	nt	nt
SMILES	IP6K1 inh	GPT2 inhibitor	IP6K1 inh cnf
COc1cccc(N2C(=O)C(CC(=O)Nc3ccccc3)N(CCc3sccc3C)C2=O)c1 (configuration not stated)	-8	nt	nt
Cc1cnc(Nc2ccc(OCCN3CCCC3)cc2)nc1Nc1cccc(S(=O)(=O)NC(C)(C)C)c1	-1	i	25%
CCCNC(=O)CN1CCN(c2ncc(NC(=O)c3ccc(Cl)cc3)cc2C(=O)O)CC1	-23	nt	nt
COc1cccc([S+](=O)([O-])N2CCCC(C(=O)N3CCC(c4nc5ncccc5[nH]4)C3)C2)c1 (configuration not stated)	15	i	nt
COCC1CN(Cc2cc(F)cc(Br)c2)CC12CCNCC2 (configuration not stated)	0	i	nt
C=CCN(CC=C)Cc1nnc2cc(-c3nc(-c4ccccc4)no3)ccn12	5	i	nt
CCCCN(CC)C(=O)Cn1c(=O)n(-c2ccc(OCC)cc2)c(=O)c2c3c(sc21)CCC3	-33*	nt	10%
NC(=O)c1cccc(CN2CCC3(Cc4ccccc4N(C(=O)c4ccc(Cl)cc4)C3)C2)c1 (configuration not stated)	-4	?	nt
NC(=O)COc1ccc(C(=O)N[C@@H]2CN(Cc3ccccn3)CCC[C@H]2O)cc1	9	-14%[88.5 µM]	nt
COc1ccc(C(C)NC(=O)CN(c2cc(OC)ccc2OC)S(=O)(=O)c2ccccc2)cc1 (configuration not stated)	-8	nt	nt
c1ccc2c(c1)CCN2C1CN(CC2CC2)C1	-5	i	nt
Cc1nc(-c2ccc(OCC(C)C)c(C#N)c2)sc1C(=O)O	-49*	i	6.5µM*
CCCc1nnc(NC(=O)c2nc(S(=O)(=O)Cc3ccc(C)cc3)ncc2Cl)s1	-33*	nt	?
Cc1nnsc1C(=O)Oc1ccc(Cl)cc1	-26*	nt	-4%
COc1ccc(-n2cc(-c3ccccc3)c3c(NC4CCCCC4)ncnc32)cc1	-25*	nt	?
O=C(NCc1cccc(Cl)c1)c1cc2c(s1)-c1ccccc1OC2	-26*	nt	-14%
CCOc1ccccc1N1CCN(C(=O)[C@H]2CCC[C@H]2NC(=O)c2ccncc2)CC1	13	-11%	nt
CCC(O)C(=O)N1CCc2onc(-c3ccc(-c4ccccc4)cc3)c2C1 (configuration not stated)	-47*	4%	?
Cc1ccc(N2CC(NC(=O)c3ccc(Br)o3)CC2=O)cc1C (configuration not stated)	-13	nt	nt
COc1cccc(CCC(=O)N2CCC(CC(=O)NC3CC3)C2)c1 (configuration not stated)	5	i	nt
COC(=O)CSc1nc2c(cnn2-c2ccc(F)cc2)c(=O)[nH]1	-32*	nt	?
COc1ccc(-c2nc(SCC(=O)Nc3cccc(C(C)=O)c3)n[nH]2)cc1	-33*	nt	?
CCC1CN(C(=O)Nc2ccc(C)c(F)c2)c2ccccc2S1 (configuration not stated)	-27*	nt	-9%
CCc1cccc(C)c1NC(=O)CN1CCN(Cc2ccccc2Cl)S1(=O)=O	25	nt	nt
Cc1noc(C)c1[S+](=O)([O-])N1CCCC1C(=O)N1CCC(c2nc3ccncc3[nH]2)CC1 (configuration not stated)	-31*	i	-14%
SMILES	IP6K1 inh	GPT2 inhibitor	IP6K1 inh cnf
NC(=O)c1cccc(CC2CCN(C(=O)c3ccnc(-n4cnnc4)c3)C2)c1 (configuration not stated)	-27*	i	-5%
O=C(C1CCCN1C(=O)Nc1ccc(Cl)cc1)N1CCC(N2Cc3cccn3C2=O)CC1 (configuration not stated)	6	0%	nt
CCn1ncc(CN2CCC(C3CCN(C)CC3)C2)c1C (configuration not stated)	-3	i	nt
O=C1c2ccccc2C(=O)c2c1ccc(O)c2O	-27*	?	3.7µM*
Cc1ccc(-c2noc(CNC(=O)c3ccccc3)n2)cc1	-31*	nt	?
COc1ccc(-c2cccc(C(=O)NC(C)C)c2)nn1	4	nt	nt
Cc1ccc(S(=O)(=O)c2cnc(SCC(=O)Nc3ccc4c(c3)OCCO4)[nH]c2=O)cc1	-30*	nt	?
Cc1cccc(-c2nc3c4ccccc4nc(NCCc4ccccc4)n3n2)c1	-24	nt	nt
CCCC(O)CN1CCC(=O)N(Cc2ccccc2)Cc2cc(OC)ccc21 (configuration not stated)	-1	nt	nt
COc1ccc(CNCc2c(C(=O)O)n(Cc3ccc(F)cc3)c3cc(C)ccc23)cc1OC	10	nt	nt
Cc1ccccc1CN1CCN(C(=O)CN2CCCC2=O)CC(O)C1 (configuration not stated)	-3	1%	nt
